An excerpt weighted towards active compounds, which were near 1% of everything screened.
VCAM1 TNFa inh: reduces TNF alpha induced VCAM1 expression in HUVEC. inhibition, % at 2 µM. 0.48% of 95,000 active. HUVEC TNFa-induced VCAM-1 immunofluorescence, high-content imaging;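 active = inhibition above the batch mean plus 3 SD, with images confirmed as a hit by eye, cut at about 37% in these data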
F-actin modifier: alters cytoskeleton assembly in HUVEC cells; HUVEC TNFa F-actin phalloidin imaging, high content; inhibition, % at 2 µM; 0.18% of 91,000 active; AID 836;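 active = inhibition above the batch mean plus 3 SD and confirmed as a hit by visual image inspection, cut at about 30% in these data, passing the limit was not always enough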
E-sel TNF inh: TNF alpha driven E-selectin expression inhibition. HUVEC TNFa-induced E-selectin immunofluorescence, high content. inhibition, % at 2 µM. 0.71% of 120,000 active. AID 1246;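 active = inhibition above the batch mean plus 3 SD, and confirmed as a hit on visual image review, cut at about 43% in these data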
TNFa cytotox: HUVEC cytotoxicity counter-screen, TNF alpha stimulated; HUVEC TNFalpha-stimulated, Hoechst cell count, imaging; cell count reduction, % at 2 µM; 0.17% of 93,000 active; AID 848;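 active = cell count reduction exceeding the screen mean by over 5 SD, scaled to untreated wells per plate, cut at about 78% in these data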;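 note: cells counted after 24 h of TNF alpha exposure following the 1 h pretreatment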
Hits are given with their value; 0 = inactive; ? = inconclusive; - = not tested or not shown.

SMILES	VCAM1 TNFa inh	F-actin modifier	E-sel TNF inh	TNFa cytotox
Cc1cc(C(=O)Nc2nc3c(s2)CCCC3)no1	0	-	40	0
CCC(=O)Nc1nnc(-c2ccccn2)o1	-	-	68	-
Cc1cc(-n2nnc3ccccc32)nc2ccccc12	0	0	0	0
CCCCN(CCCC)S(=O)(=O)c1ccc(NC(=O)c2cccs2)cc1	0	0	85	0
C=CCCCOc1ccc(C(=O)O)cc1	76	0	0	0
O=C(CSc1nc2[nH]ncc2c(=O)n1-c1ccc(Cl)c(Cl)c1)NCc1ccccc1Cl	-	-	0	-
COCCN(Cc1ccccc1)C(=S)Nc1ccc(Cl)cc1	-	-	0	-
Cn1c(=O)[nH]c(=O)c2c1nc(N1CCCCCC1)n2CC(N)=O	0	0	0	0
O=C(c1ccc2snnc2c1)N1CCSCC1	78	0	-	84
COC(=O)CSc1nc2nc(C)c(Br)cc2[nH]1	?	?	0	100
CCOC(=O)C1C(=O)CC(C)(O)C(C(=O)OCC)C1c1ccc(OC)cc1 (stereo not given)	0	0	-	0
CCc1n[nH]c(=S)n1/N=C/c1ccc2c(c1)OCO2	0	0	0	0
CCOC(=O)C1(CCc2ccccc2)CCN(C(=O)CN2C(=O)CSC2=O)CC1	-	-	0	-
O=c1[nH][nH]cc1C=Nc1ccc(Cl)cc1	-	-	97	-
Nc1ccc2nc(-c3ccc(N)c(Cl)c3)[nH]c2c1	0	46	0	0
COc1ccc(C(CC(=O)NCc2ccccc2)Sc2n[nH]c(-c3ccccc3)n2)cc1 (stereo not given)	-	-	92.1	-
CCOC(=O)C1=C(c2ccccc2)OC(N)=C(C#N)C1c1ccco1 (stereo not given)	69	0	0	0
C=CCc1cccc(C2Nc3ccccc3C(=O)N2O)c1O (stereo not given)	0	0	62	0
COc1ccc(N2C(=O)CCC2(C#N)c2ccc(Br)cc2)cc1 (stereo not given)	0	0	100	0
O=C(CN1CCCCCC1=O)OCc1ncc(-c2ccccc2)o1	90	0	-	0
Cc1ccccc1CN1C(=O)C2(OCCCO2)c2ccccc21	0	64	0	0
CC(C)N(CCNCc1nnc(-c2ccccc2)o1)C(C)C	-	-	0	-
CCOC(=O)c1nnn(-c2ccc(OC)cc2)c1N	0	0	0	0
O=C(CSc1nnc(-c2ccccc2)c(-c2ccccc2)n1)Nc1ccc(Br)cn1	-	-	0	-
COc1cc(C2C(C#N)=C(C)NC3=C2C(=O)c2ccccc23)cc(OC)c1OC (stereo not given)	89	0	-	0
SMILES	VCAM1 TNFa inh	F-actin modifier	E-sel TNF inh	TNFa cytotox
CCCCOC(=O)C1[C@H]2C(=O)N(CCc3ccccc3)C[C@]23C=C[C@H]1O3 (stereo not given in full)	0	0	-	0
C=CCc1ccccc1OCC(O)CNC (stereo not given)	56	67	0	94
COc1ccc(NC(=O)C(Cl)=C(Cl)Cl)cn1	-	-	0	-
N#Cc1ccc(-c2cccnc2)nc1SCc1ccc(Cl)c(Cl)c1	-	-	67	-
COc1cccc(/C=N/NC(=O)CSc2nnc(C)n2-c2ccccc2)c1O	0	0	0	0
COc1ccc(CCNC(=O)c2ccc(-c3ccc([N+](=O)[O-])cc3)o2)cc1OC	-	-	0	-
C=CCn1c(COc2cccc(C)c2C)nnc1SCC(=O)N1CCN(c2ccccc2)CC1	-	-	68	-
CC1(C)OC2OC(C(=O)N/N=C/c3cc(Br)ccc3O)C3OC(C)(C)OC3C2O1 (stereo not given)	-	-	0	-
COc1cc(NC(=O)C(C)C)ccc1NC(=O)c1ccco1	0	0	-	0
CCOc1cc(S(=O)(=O)Nc2ccccc2CC)ccc1Cl	98	0	0	79
COc1ccccc1N1C(=O)CCC1(C#N)c1ccc(Br)cc1 (stereo not given)	0	0	0	0
CC(=O)N1CCN(Cc2nc3cc(NC(=O)c4ccccc4)ccc3n2C)CC1	0	0	0	0
O=C(N/N=C/C=C/c1ccccc1)c1n[nH]c2c1CCC2	68	0	0	0
COC(=O)C1=C(C)OC(N)=C(C#N)C1c1ccco1 (stereo not given)	0	0	0	0
Cc1cc(C)n(-c2nc(-c3cccc(Cl)c3)cs2)n1	90	0	-	86
CS(=O)(=O)C1=NSC2=NC(=O)/C(=C\c3cccn3-c3ccc(Cl)cc3)C(=N)N21	-	-	100	-
CCOC(=O)c1c(NC(=O)CSc2nnc(C)c(=O)[nH]2)sc(C)c1C	-	-	65	-
Cc1nn(CC(=O)c2cccc(Cl)c2)c(C)c1[N+](=O)[O-]	-	-	0	-
Brc1ccc(C2=Nn3c(nnc3-c3cccnc3)SC2)s1	0	0	0	0
Cc1ccc2cccc(Oc3ncnc4scc(-c5ccccc5)c34)c2n1	-	-	0	-
Nc1ccc(Nc2ccncc2[N+](=O)[O-])cc1	0	0	0	0
Cc1ccc(S(=O)(=O)Nc2ccc(NC(=O)Nc3ccc(F)cc3F)cc2)cc1	-	-	82	-

Screening data: PubChem, Columbia University Molecular Screening Center
